Screening data deposited in PubChem by National Center for Advancing Translational Sciences (NCATS).
Most compounds without a hit are left out; they make up all but 8% or so of the library.
HT1080-NT tox = kills 2HG-producing HT-1080-NT fibrosarcoma cells. HT-1080-NT fibrosarcoma viability, CellTiter-Glo ATP luminescence, 48 h. Potency, µM (titrated, usually from 46.1 µM), hits mostly cytotoxic. 1.6% of 360,000 active. AID 686970;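 further: NT is the 2HG producing partner of a matched IDH1 knockdown line; nearly all actives have a fitted effect of over 55% in size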
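Compounds were tested in concentration-response format on HT-1080-NT cells for 48 hours at 37 degrees C. Cell viability came from CellTiter-Glo luminescence; curves were classified by r2, response magnitude and activity.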
SW480 rerep = DNA re-replication induction in SW480 cells; Potency, µM (series often up to 46.1 µM), most hits filed as activators; 1.8% of 340,000 active; SW480 DNA re-replication, Hoechst DNA content imaging, 48 h; AID 624297; further: nearly all actives have a fitted effect of over 55% in size
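Compounds, transferred as 23 nL by pin tool, were incubated with cells for 48 hr; DNA content per nucleus was then quantified by Hoechst staining and fluorescence plate imaging.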
KB-V1 cytotox = kills drug-selected multidrug resistant KB-V1 cells; Potency, µM (highest dose often 46.1 µM), most hits filed as cytotoxic; 3.4% of 400,000 active; KB-V1 MDR cells viability, CellTiter-Glo, 72 h; AID 1347076; further: nearly all actives have a fitted effect of over 60% in size
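Cytotoxicity via CellTiter-Glo luminescence after 72 h compound exposure at 37 degrees C. Cells: drug-selected KB-V1 line, DMEM phenol-red free plus 10% FBS. Compounds tested at multiple concentrations; normalized data fitted to concentration-effect curves.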
KB-3-1 cytotox = KB-3-1 parental cell cytotoxicity; KB-3-1 viability, CellTiter-Glo ATP luminescence, 72 h; Potency, µM (doses to about 46.1 µM), hits mostly cytotoxic; 1.4% of 400,000 active; further: nearly all actives have a fitted effect of over 60% in size
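Cells are dispensed, compounds pinned in, plates held at 37 °C for 72 h, then CellTiter-Glo is added and luminescence read after 10 minutes. Cell line: parental KB-3-1 in phenol-red-free DMEM, 10% FBS.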
HT1080 IDH1KD tx = kills HT-1080 cells with IDH1 knockdown; HT-1080 IDH1 knockdown viability, ATP luminescence, 48 h; Potency, µM (titrated, usually from 46.1 µM), usual class: cytotoxic; 2% of 360,000 active; AID 686971
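After a 2 h attachment period, IDH1KD HT-1080 cells took pin-transferred compound for 48 h at 37 °C; ATP-based luminescence after 10 min room-temperature reagent incubation reported viability.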
MCF10A rerep = DNA re-replication induction in MCF 10a cells | 2.9% of 350,000 active | MCF 10A DNA re-replication, Hoechst nuclear intensity, 48 h | AID 624296 | Potency, µM (titrated, usually from 46.1 µM), hits mostly activators; further: nearly all actives have a fitted effect of over 50% in size
Large screens that a line does not name were inactive; ! = repeats disagree. The call rests on the fitted dose curve; in most records, active means well fitted curve in the direction sought with a large enough effect; inconclusive means small, poorly fitted or top-dose-only effect, or another doubt; inactive means no such curve, though single readings can be large; an effect the other way counts as inactive or inconclusive.

Cc1cc(=O)[nH]c(SCc2nnc(-c3ccccc3)o2)n1	none
COc1ccc2nc(C(F)(F)Cl)c(C#N)c(N)c2c1	SW480 rerep inconclusive, MCF10A rerep inconclusive
O=c1c2c(nc3n1CCCCC3)-c1ccccc1CC21CCCCC1	none
COc1ccc2c(c1)c(CC(=O)NCc1cc([N+](=O)[O-])ccc1O)c(C)n2C(=O)c1ccc(Cl)cc1	HT1080-NT tox inconclusive, KB-V1 cytotox inconclusive, KB-3-1 cytotox inconclusive, MCF10A rerep 23µM
Cc1cc(C)c(C)c(OCC(=O)O/N=C(\N)c2cccnc2)c1	none
COc1ccccc1C(C)NC(=O)CCC(=O)N1CCN(S(=O)(=O)c2ccc(Cl)cc2)CC1 (stereo unspecified)	KB-V1 cytotox 18µM, KB-3-1 cytotox inconclusive
COc1ccc(-c2cc3nc(-c4ccccc4)cc(N4CCCC(O)C4)n3n2)cc1 (stereo unspecified)	HT1080-NT tox inconclusive, SW480 rerep inconclusive, HT1080 IDH1KD tx 20.6µM, MCF10A rerep 20.6µM
CN(C)CCNc1nc(-c2ccccc2CO)c2sccc2n1	none (no result: SW480 rerep, MCF10A rerep)
Cc1nn(CC(=O)NC2CC2)c(C)c1S(=O)(=O)N(C)C	none (no result: SW480 rerep, MCF10A rerep)
O=C(Nc1ccc(S(=O)(=O)NC2=NCCCCC2)cc1)c1ccc(C(F)(F)F)cc1	KB-V1 cytotox 20.6µM, KB-3-1 cytotox 20.6µM
C/C(N)=C(/C#N)C(=O)CSc1nnc(-c2ccc3c(c2)OCO3)o1	SW480 rerep 11.6µM
CCn1c(SCC(=O)NC2CC2)nnc1-c1ccccc1	none (no result: SW480 rerep, MCF10A rerep)
Cc1ccc(Nc2nc(N)nc(CC#N)n2)cc1	HT1080-NT tox 13µM, HT1080 IDH1KD tx 7.1µM, MCF10A rerep inconclusive
S=C(NCc1ccco1)Nc1ccc(Cl)cc1Cl	KB-V1 cytotox 18µM, KB-3-1 cytotox inconclusive
CCOc1cc(N2CCOCC2)c(OCC)cc1NC(=O)c1cccc(S(=O)(=O)N2CCOCC2)c1	KB-V1 cytotox 15µM, HT1080 IDH1KD tx inconclusive
CC(=NNc1nc2ccccc2o1)c1cc2ccccc2cn1	HT1080-NT tox inconclusive, SW480 rerep 13µM, KB-V1 cytotox inconclusive, KB-3-1 cytotox inconclusive, HT1080 IDH1KD tx inconclusive, MCF10A rerep inconclusive
CCOc1ccc(Nc2oc(-c3ccco3)nc2C#N)cc1	HT1080 IDH1KD tx inconclusive, MCF10A rerep inconclusive
Cc1ccc(C(=O)NC(=S)NCc2ccccc2)cc1Br	none
CC(=O)NC1=NN(C(C)=O)C(C)(c2ccccn2)S1 (stereo unspecified)	none
O=C(COc1ccc(Cl)cc1)N1CCN(c2ccc([N+](=O)[O-])c(N3CCCCC3)c2)CC1	none
CCOP(=O)(OCC)C(NC(C)=O)C(=O)c1ccccc1 (stereo unspecified)	KB-V1 cytotox inconclusive
O=C1c2ccc3c4c(ccc(c24)C(=O)N1c1cccc(O)c1)C(=O)N(c1cccc(O)c1)C3=O	HT1080-NT tox inconclusive, SW480 rerep 2.59µM, KB-3-1 cytotox 16.4µM, HT1080 IDH1KD tx inconclusive, MCF10A rerep 13µM
CSc1ccccc1OCc1cc(C(=O)NCCC2=CCCCC2)no1	HT1080-NT tox inconclusive, KB-V1 cytotox 23µM
Cc1ccc(S(=O)(=O)c2nc(-c3ccc(F)cc3)oc2SCC(=O)NCC2CCCO2)cc1 (stereo unspecified)	KB-V1 cytotox 1.8µM, MCF10A rerep inconclusive
Cc1ccc(C(=O)NNCC(=O)Nc2ccc(Cl)cc2F)cc1	none
CCCCN(C(=O)c1c(C)noc1C)c1c(N)n(CCCC)c(=O)[nH]c1=O	none
Cc1ccc(NC(=O)CSc2nnc(-c3cnccn3)n2Cc2ccco2)cc1	KB-V1 cytotox 7.3µM
Cc1ccc(NC(=O)c2ccccc2OCC(=O)Nc2ccccc2F)cc1S(=O)(=O)N(C)C	KB-V1 cytotox inconclusive, KB-3-1 cytotox 5.2µM, HT1080 IDH1KD tx inconclusive
O=C(NCC(c1ccco1)N1CCCC1)c1ccc(Cl)cc1 (stereo unspecified)	none
CCc1nc(N2CCN(C(=O)c3ccco3)CC2)c2c3c(sc2n1)CCCC3	KB-V1 cytotox inconclusive, KB-3-1 cytotox inconclusive
COC(=O)c1ccc(Cn2c(O)c(N=NC(N)=S)c3ccccc32)o1	SW480 rerep 23.1µM
COc1ccc(CN2C(=O)c3ccccc3C(/C=N/OCc3ccc(Cl)cc3)C2=O)cc1 (stereo unspecified)	SW480 rerep inconclusive, KB-V1 cytotox inconclusive, KB-3-1 cytotox inconclusive, HT1080 IDH1KD tx inconclusive
CC(C)(C)c1ccc(-c2nc(C#N)c(NCc3cccnc3)o2)cc1	HT1080-NT tox inconclusive, KB-V1 cytotox 20.6µM, HT1080 IDH1KD tx inconclusive, MCF10A rerep inconclusive
O=S(=O)(CC12C3C4C5C1C2C(Br)(C43)C51OCCO1)c1ccccc1 (stereo unspecified)	none
O=C(NCc1ccccc1)C(=O)NCC1COc2ccccc2O1 (stereo unspecified)	HT1080-NT tox 16µM, SW480 rerep inconclusive, KB-V1 cytotox 5.2µM, HT1080 IDH1KD tx 10µM, MCF10A rerep 12µM
CN1CCN(C2=Cc3ccccc3Sc3cc(F)c(F)cc32)CC1	HT1080-NT tox inconclusive, KB-3-1 cytotox inconclusive, HT1080 IDH1KD tx inconclusive
COc1cc(/C=N/Nc2nncn2N)ccc1OCc1c(C)no[n+]1[O-]	HT1080-NT tox inconclusive, KB-V1 cytotox inconclusive, HT1080 IDH1KD tx inconclusive, MCF10A rerep 18.4µM
Cc1c(Cl)cnc(NC(=O)COC(=O)C2CC2)c1Cl	KB-V1 cytotox inconclusive
CCCCn1c(-c2cccc(Br)c2)nc2cc3[nH]c(=O)c(C(C)C)nc3cc21	SW480 rerep inconclusive, KB-3-1 cytotox inconclusive, MCF10A rerep 18.4µM
CCC(=O)O[C@]1(C(=O)CCl)[C@@H](C)CC2C3C[C@H](F)C4=CC(=O)C=CC4(C)[C@@]3(F)C(O)CC21C (stereo partly specified)	none (no result: HT1080-NT tox, KB-V1 cytotox, KB-3-1 cytotox, HT1080 IDH1KD tx)
Cc1c(C(=O)N(Cc2ccc(Cl)cc2)C2CCS(=O)(=O)C2)oc2ccccc12 (stereo unspecified)	HT1080-NT tox inconclusive, KB-V1 cytotox 8.2µM, KB-3-1 cytotox inconclusive
CCOc1cc(/C=N/NC(=O)c2ccc(NC(=O)C3CC3)cc2)ccc1O	none
CCOC(=O)C1(CCOc2ccccc2)CCN(Cc2ccc3c(c2)OCCO3)CC1	HT1080-NT tox 18µM, SW480 rerep inconclusive, HT1080 IDH1KD tx inconclusive, MCF10A rerep inconclusive
